FGF22 binding = FGF22 (human) thermal shift binding; Q9HCT0; recombinant FGF22 thermal shift, SYPRO orange fluorescence; percent of sucrose octasulfate shift, DMSO zero; activity (Tm shift, normalised), % at 9.99 µM; 340,000 compounds, 1.5% hits; AID 651658;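 active = mean Tm shift, scaled 0 neutral to 100 positive control, at about 1.3% or above, every replicate too, limit read from the data; inconclusive = no clear call, values can overlap the other calls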
Target sequence (Q9HCT0 whole entry, looked up): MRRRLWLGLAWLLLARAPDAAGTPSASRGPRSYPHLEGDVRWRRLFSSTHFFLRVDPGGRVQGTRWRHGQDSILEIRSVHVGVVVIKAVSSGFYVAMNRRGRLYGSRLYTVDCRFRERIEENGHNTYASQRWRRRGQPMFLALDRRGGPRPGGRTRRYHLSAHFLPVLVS
ERAP1 HTS inh = ERAP1 (human) enzyme inhibition | recombinant ERAP1, Leu-AMC fluorescence, 60 min | AID 652197 | Q9NZ08 | inhibition, % at 10.7 µM | 340,000 compounds, 0.15% hits;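 active = mean replicate inhibition of at least 30%, or all replicates individually reaching that 30% level; inactive = mean below 30% and not every replicate reaching it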;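 also: 0% = neutral control wells and 100% = L-leucinethiol positive control wells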
RAD52 anneal inh = inhibitors of human RAD52 DNA annealing; 360,000 compounds, 0.46% hits; inhibition, % at 18.7 µM; P43351; recombinant RAD52 DNA annealing, FRET fluorescence;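 active = every replicate showing at least 50% inhibition; inconclusive = mean inhibition at least 50% but not in every replicate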
Target sequence (P43351 whole entry, looked up): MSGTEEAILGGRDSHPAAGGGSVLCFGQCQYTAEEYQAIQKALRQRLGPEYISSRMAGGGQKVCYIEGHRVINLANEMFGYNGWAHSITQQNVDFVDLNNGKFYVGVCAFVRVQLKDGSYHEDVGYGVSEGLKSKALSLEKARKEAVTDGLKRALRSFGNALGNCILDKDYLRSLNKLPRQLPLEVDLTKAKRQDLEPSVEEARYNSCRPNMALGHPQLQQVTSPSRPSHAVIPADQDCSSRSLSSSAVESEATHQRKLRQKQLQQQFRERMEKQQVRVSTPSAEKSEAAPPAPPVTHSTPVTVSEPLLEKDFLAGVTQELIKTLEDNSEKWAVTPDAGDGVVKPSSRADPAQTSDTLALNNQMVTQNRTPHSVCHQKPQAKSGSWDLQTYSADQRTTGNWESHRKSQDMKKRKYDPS
MLL AF4-AF9 inh = MLL-AF4/AF9 protein interaction inhibition; P42568; AlphaScreen, biotin-AF4 peptide binding to FLAG-AF9; inhibition, % at 10 µM; 350,000 compounds, 0.47% hits; AID 651704;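 active = every replicate reaching a set inhibition limit, whatever the replicate mean, cut at about 25% in these data; inconclusive = mean inhibition reaches that limit but some replicates miss it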;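 also: 0% = plate neutral control median and 100% = total signal loss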
DENV2 CPE = DENV2-induced cell death inhibition; DENV2-infected cells, cytopathic effect rescue, plate reader; CPE inhibition, % at 9.99 µM; 350,000 compounds, 1.7% hits; AID 651640; in the data active = CPE inhibition above about 20%, passing the limit was not always enough; inconclusive = no clear call, values can overlap the other calls; tested in BHK-21 cells;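 also: 0% = median of neutral control wells and 100% = median of positive control wells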
* = called active by the depositor; ? = inconclusive; . = no result shown; ! = not active in a repeat. The list is not random: actives were taken first. Their share in the collection is about 4%.

SMILES | FGF22 binding | ERAP1 HTS inh | RAD52 anneal inh | MLL AF4-AF9 inh | DENV2 CPE
Cc1noc(C)c1NC(=O)N(C)C[C@H]1OCCCC[C@@H](C)Oc2ccc(N(C)C)cc2C(=O)N([C@@H](C)CO)C[C@H]1C | -1 | 2 | -27 | 3 | 7
COc1ccc(C(=O)NCCNc2nc3c(C)cccc3cc2C#N)cc1OC | 0 | -6 | -20 | 2 | 29*
C[C@@H]1CN([C@H](C)CO)S(=O)(=O)c2ccc(-c3cccc(C#N)c3)cc2O[C@@H]1CN(C)C(=O)C1CC1 | 0 | -2 | -5 | 1 | -20
COc1ccccc1C#Cc1ccc2c(c1)[C@H]1[C@H](CCN1C(=O)c1ccncc1)[C@H](CO)N2 | 0 | . | . | . | 36*
CCCCCC(=C/c1ccccc1)/C=N/Nc1ccc(S(=O)(=O)N2CCOCC2)cc1[N+](=O)[O-] | 0 | -3 | -72 | 1 | 32*
CNC(=S)NCC(O)c1ccc([N+](=O)[O-])cc1 (stereo not given) | 44* | -4 | -1 | -2 | 8
CN(C)c1ccc(C(CNC(=O)c2ccccc2F)c2c[nH]c3ccccc23)cc1 (stereo not given) | 0 | 0 | -4 | 7 | -3
O=C(N[C@H]1CC[C@H](CCNS(=O)(=O)c2ccc(F)cc2)O[C@H]1CO)c1cnccn1 | -1 | 1 | -17 | -1 | -2
O=C(CC(F)(F)F)N1C[C@@H]2[C@H](c3ccccc31)[C@@H](CO)N2C(=O)C1CCCC1 | 0 | 0 | -4 | -2 | -3
Cc1cccc(NS(=O)(=O)c2ccc3c(c2)NC(=O)CC(=O)N3)c1 | 0 | 2 | -1 | -2 | -2
Cc1cc2oc(=O)cc(CN3CCCC3)c2cc1C | 0 | -1 | -11 | -1 | 6
COc1ccc2c(C)cc(N3CCCCCC3)nc2c1 | 0 | -1 | -12 | -8 | -10
O=C(/C=C/c1ccccc1)NCC(=O)N/N=C\c1cccnc1 | 0 | -3 | 4 | -1 | -5
CN(C)C(=O)C[C@@H]1CC[C@@H]2[C@H](COC[C@H](O)CN2CC2CC2)O1 | . | -4 | -9 | -5 | 18
CN(C)C(=O)c1cccc(-c2ccc(C3[C@@H]4CN(Cc5nccs5)C[C@H]3N4)cc2)c1 (stereo not given in full) | 0 | . | . | . | ?
O=C(N/N=C/c1ccsc1)C1CC1 | 43* | 0 | -9 | -2 | 6
COc1ccc2c3c(n(C)c2c1)[C@@H](CO)N(C(=O)C1CC1)CC31CN(C)C1 | 0 | 0 | 3 | 1 | 1
CCc1nnc(NC(=O)c2ccc(S(=O)(=O)N3CCCCC3)cc2)s1 | 0 | -1 | -17 | -3 | 1
C[C@H](CCC(=O)O)[C@H]1CC[C@H]2[C@@H]3CC[C@@H]4C[C@H](O)CC[C@]4(C)[C@H]3C[C@H](O)[C@]12C | -1 | 12 | -10 | -6 | 30*!
C[C@H]1CN([C@@H](C)CO)C(=O)c2cc(NS(=O)(=O)c3cn(C)cn3)ccc2O[C@H]1CN(C)Cc1ccc(-c2ccccc2)cc1 | 0 | -3 | 15 | -1 | 14
C[C@H]1CN([C@@H](C)CO)C(=O)c2cccc(NC(=O)Nc3ccc(C(F)(F)F)cc3)c2O[C@@H]1CN(C)CC1CC1 | 0 | -2 | 6 | 0 | 31*
Cc1cc(=O)oc2c(O)c(O)ccc12 | -1 | 1 | -21 | -4 | -11
C[C@@H]1CN([C@H](C)CO)C(=O)Cc2cc(NC(=O)CCC(F)(F)F)ccc2O[C@@H]1CN(C)Cc1ccc(C(=O)Nc2ccccc2N)cc1 | 0 | 0 | -6 | 3 | 38*
O=C(c1ccc(S(=O)(=O)Nc2ccc(F)cc2)cc1)N1CCN(c2ccccn2)CC1 | 43* | 1 | -3 | -1 | -8
O=C(c1ccc([N+](=O)[O-])cc1)N1CCSC1c1ccc(Br)cc1 (stereo not given) | 0 | 0 | -1 | 12 | -3
SMILES | FGF22 binding | ERAP1 HTS inh | RAD52 anneal inh | MLL AF4-AF9 inh | DENV2 CPE
C[C@@H]1CN([C@H](C)CO)C(=O)CCCn2cc(nn2)CO[C@@H]1CN(C)Cc1cccc(C(=O)O)c1 | 1 | -5 | 2 | -15 | -4
CCCCCCCCN1C(=O)[C@H](CC(=O)NCc2ccccc2)C[C@@]2(C(=O)OC)CC(C)(C)CC=C12 | 0 | -4 | -3 | . | -3
CCCCCCn1c(=O)n2n(c1=O)C[C@]1(OC(=O)Nc3c(C)noc3C)CN(S(=O)(=O)c3ccc(C)cc3)C[C@]1(O)C2 | 43* | 2 | -2 | -1 | 7
CC(C)(C)Nc1nc2cc([N+](=O)[O-])ccc2o1 | 0 | . | -9 | -1 | 4
CCC(=O)Nc1ccc2c(c1)C(=O)N(C)[C@@H]1CC[C@@H](CC(=O)NC3Cc4ccccc4C3)O[C@@H]1CO2 | 0 | 1 | 8 | -5 | 30*
Cc1ccc2c(c1)c1c(n2CC(O)Cn2c(C)nc3ccccc32)CCCC1 (stereo not given) | 0 | 7 | 41 | -1 | -4
COc1ccc(CC(=O)Nc2ccccc2Oc2ccccc2)cc1 | 43* | 1 | -2 | -7 | 1
CCCCNc1nc2c(c(=O)[nH]c(=O)n2C)n1CCCc1ccccc1 | 43* | 3 | -5 | 2 | 7
O=C(c1cccnc1)N1CCCCN2[C@H](CO)[C@H](c3ccc(C#Cc4ccccc4)cc3)[C@@H]2C1 | . | . | . | 0 | .
CC(C)NC(=O)N1[C@@H](CO)[C@@H](c2ccccc2)C12CN(Cc1ccccc1)C2 | 0 | -1 | -13 | 3 | 28*
CCc1nc2sccc2c(=O)n1N | 43* | -1 | -23 | -1 | 6
O=C(NCC[C@H]1CC[C@H](NS(=O)(=O)Cc2ccccc2)[C@H](CO)O1)C1CC1 | 0 | 0 | -12 | 0 | 4
CCc1nnc(NC(=O)c2ccc3nc(CC)c(CC)nc3c2)s1 | 43* | 0 | -32 | -3 | -5
CN(C)CCN(Cc1cc2cc3c(cc2[nH]c1=O)OCO3)C(=S)NCc1ccco1 | 43* | -7 | 1 | 0 | 8
CO[C@@H]1CN(C)C(=O)c2ccc(NC(=O)c3ccccc3)cc2OC[C@@H](C)N(C)C[C@H]1C | . | -1 | 16 | -22 | 17
O=C(O)c1ccc(CNS(=O)(=O)c2ccc(Oc3ccccc3Cl)cc2)cc1 | 0 | 0 | -14 | ? | -2
C[C@H]1CN([C@@H](C)CO)C(=O)c2cccc(NC(=O)c3ccc(-c4nccs4)cc3)c2O[C@@H]1CN(C)Cc1ccc(-c2ccccc2)cc1 | 0 | -1 | 0 | 4 | 75*
Cc1ccc(-n2c(SCC(=O)NC3CCS(=O)(=O)C3)nc3ccccc3c2=O)c(C)c1 (stereo not given) | 0 | 6 | -2 | 2 | 38*
CCCNC(=O)[C@@]1(C)c2ccccc2C(=O)N(Cc2ccccc2)[C@H]1c1ccc(CO)cc1 | 0 | 5 | 5 | -2 | 4
COc1cccc(-c2ccc3c(c2)O[C@H](CN(C)Cc2cncnc2)[C@H](C)CN([C@@H](C)CO)S3(=O)=O)c1 | -1 | -2 | 13 | 1 | 28*
N#Cc1ccc(-c2ccc3c(c2)[C@@H]2[C@@H](CCN2S(=O)(=O)c2cccc(F)c2)[C@H](CO)N3)cc1 | 0 | 0 | -17 | -4 | 34*
COCCCC1CCN(C(=O)C2CCC(=O)N(CCCc3ccccc3)C2)CC1 (stereo not given) | 43* | 0 | -19 | -5 | 1

Screening data deposited in PubChem BioAssay by Broad Institute.
